Measured values as given in PubChem BioAssay (Tox21).
Results filed as inconclusive are left out. The source made the active and inactive calls. Unless noted, calls follow the shape of the dose curve; as a rule, active = well fitted curve in the direction sought with a large enough effect in the repeat runs; inconclusive = weak or mixed curves; inactive = no such curve, though single readings can be large; an effect the other way counts as inactive or inconclusive.

Experiments:
[1] = qHTS assay to identify small molecule agonists of the estrogen receptor alpha (ER-alpha) signaling pathway in the presence of an antagonist - cell viability counter screen (AID 1259386);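 also: series mostly up to about 92 µM; cells exposed to compounds for 22 h at 37 °C before the viability read; nearly all actives have a fitted effect of over 30% in size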
Outline: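 Viability counter screen using VM7Luc4E2 (full-length ER-alpha, four ERE-luciferase). The cells were treated with compounds alongside ICI-182,780 10.0nM for 22hr, and live-cell protease fluorescence was quantified with CellTiter-Fluor.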

[2] = biological target: Progesterone receptor (Homo sapiens) (UniProt P06401); assay: qHTS assay to identify small molecule agonists of the progesterone receptor (PR) signaling pathway (AID 1346784; calls by dose curve; also: nearly all actives have a fitted effect of over 30% in size)
Outline: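 PR-UAS-bla HEK 293T cells (beta-lactamase reporter under UAS) in 2% charcoal-stripped FBS, dosed with 23 nL compound after 6 hr, incubated 16hr at 37C. LiveBLAzer B/G FRET substrate added, fluorescence read after 2 hours.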

[3] = biological target: Progesterone receptor (Homo sapiens) (UniProt P06401); assay: qHTS assay to identify small molecule antagonists of the progesterone receptor (PR) signaling pathway (AID 1346795; active = well fitted inhibition curve with a large enough effect in the signal ratio in the repeat runs, not every such curve was filed as active; the % refers to the signal ratio)
Outline: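 PR-UAS-bla HEK293T cells with beta-lactamase reporter under UAS control, in 2% charcoal-stripped FBS, treated with compounds plus 1 nM promegestone (R5020, final) for 16 hr at 37C. Read-out: FRET beta-lactamase substrate fluorescence after 2 hr at room temperature.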

[4] = qHTS assay to identify small molecule agonists of the progesterone receptor (PR) signaling pathway - cell viability counter screen (AID 1346799; calls by dose curve; also: nearly all actives have a fitted effect of over 45% in size)
Outline: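 Counter screen in the PR-UAS-bla HEK293T wells (2% charcoal-stripped FBS, 16 h compound exposure at 37 C) after the bla read. CellTiter-Glo added, 30 min at room temperature, luminescence read as cell viability.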

[5] = qHTS assay to identify small molecule antagonists of the TGF-beta/Smad signaling pathway - cell viability counter screen (AID 1346824); also: nearly all actives have a fitted effect of over 50% in size
Outline: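 Cytotoxicity counter-screen run in the same wells as the beta-lactamase Smad reporter read: CellTiter-Glo luminescence after 30 min at room temperature. HEK 293T SBE-bla cells had 5 hr compound exposure at 37 C with TGF-beta1 (0.25 ng/mL stock).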

[6] = qHTS assay to identify small molecule agonists of the TGF-beta/Smad signaling pathway - cell viability counter screen (AID 1346829); also: top concentration of the series differs between compounds; nearly all actives have a fitted effect of over 45% in size
Outline: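 SBE-bla HEK 293T cells plated overnight, compound exposure 5 hr at 37 C. Viability read in the same wells by CellTiter-Glo luminescence after 30 min at room temperature, following the beta-lactamase read.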

[7] = qHTS assay to identify small molecule agonists of the TGF-beta/Smad signaling pathway (AID 1346859; active = well fitted activation curve with a large enough effect in the signal ratio in the repeat runs, not every such curve was filed as active; the % refers to the signal ratio; also: series mostly up to about 77 µM)
Outline: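 SBE-bla HEK293T cells plated overnight, then compound exposure for 5 h at 37 C. Beta-lactamase reporter read with LiveBLAzer B/G FRET substrate after 2 h at room temperature, fluorescence at 405 nm excitation, 460/530 nm emission.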

[8] = biological target: Thyrotropin-releasing hormone receptor (Homo sapiens) (UniProt P34981); assay: qHTS assay to identify small molecule antagonists of the thyrotropin-releasing hormone receptor (TRHR) signaling pathway (AID 1346877; active = well fitted inhibition curve with a large enough effect in the repeat runs, not every such curve was filed as active; also: series mostly up to about 51 µM)
Outline: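 Following an 18 h incubation at 37 °C and a 2 h calcium dye load, TRHR-HEK293 cells were exposed to compound (5 min, room temperature) and challenged with TRH, 1 nM final.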

[9] = biological target: Thyrotropin-releasing hormone receptor (Homo sapiens) (UniProt P34981); assay: qHTS assay to identify small molecule agonists of the thyrotropin-releasing hormone receptor (TRHR) signaling pathway (AID 1346891; calls by dose curve; also: series mostly up to about 58 µM)
Outline: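 HEK293 cells expressing TRHR plated 18 h at 37 C/5% CO2, calcium dye-loaded 2 h at 37 C, then compound added (agonist mode); kinetic calcium fluorescence read 3 min at 1 s intervals; 15 concentrations in triplicate.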

[10] = Human pregnane X receptor (PXR) small molecule agonists, qHTS cell viability counter screen (AID 1346977); also: nearly all actives have a fitted effect of over 50% in size
Outline: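 PXR-Luc HepG2 cells (2,000/well, 5% charcoal-stripped FBS) preincubated 5 hr, then exposed to compounds 24 hr at 37 C. Viability read in the same wells by CellTiter-Fluor fluorescence, reagent added at 23 hr, 1 hr incubation.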

[11] = Caspase-3/7 induction in HepG2 cells by small molecules, qHTS assay (AID 1346978); also: nearly all actives have a fitted effect of over 15% in size
Outline: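 Caspase-3/7 induction was measured by Caspase-Glo 3/7 luminescence (30 min, room temperature) after a 17 hr compound exposure of wild-type HepG2 cells seeded at 2,000 per well and pre-incubated 5 hr.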

[12] = Caspase-3/7 induction in CHO-K1 cells by small molecules, qHTS cell viability counter screen (AID 1346979); also: nearly all actives have a fitted effect of over 35% in size
Outline: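 Wild-type CHO-K1 cells (1,500/well) treated with compound after 5 h plating; after 16 h at 37C, viability read as CellTiter-Fluor fluorescence following 1 h reagent incubation, in the same wells as the caspase read.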

[13] = Caspase-3/7 induction in CHO-K1 cells by small molecules, qHTS assay (AID 1346980); also: nearly all actives have a fitted effect of over 15% in size
Outline: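 Luminescent Caspase-Glo 3/7 read (30min, room temperature) quantified apoptosis induction. Cells were wild-type CHO-K1, treated with compound for 17hr at 37 C and 5% CO2.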

[14] = Caspase-3/7 induction in HepG2 cells by small molecules, qHTS cell viability counter screen (AID 1346981); also: series mostly up to about 92 µM; nearly all actives have a fitted effect of over 30% in size
Outline: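 Viability determined by CellTiter-Fluor fluorescence in HepG2 wells also used for the luminescent Caspase-Glo 3/7 read. Compounds were present for 16 hr at 37 C, 5% CO2 before reagent addition.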

[15] = biological target: Nuclear receptor subfamily 1 group I member 2 (Homo sapiens) (UniProt O75469); assay: Human pregnane X receptor (PXR) small molecule agonists, qHTS assay (AID 1346982); also: nearly all actives have a fitted effect of over 35% in size
Outline: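 Compound-induced hPXR transactivation of a CYP3A4 luciferase reporter was scored in HepG2 PXR-Luc cells over 24 hr at 37 C, 5% CO2, by luminescence.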

[16] = biological target: Cytochrome P450 2D6 (Homo sapiens) (UniProt P10635); assay: Cytochrome P450 Family 2 Subfamily D Member 6 (CYP2D6) small molecule antagonists: luciferase reporter qHTS assay (AID 1671196); also: nearly all actives have a fitted effect of over 50% in size; also: potency is read from the fitted curve at half-maximal effect; as to activity change, negative = inhibition: series mostly up to about 120 µM
Outline: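 Each well received CYP2D6 with its proluciferin substrate and chemical, sat 10 min, then got NADPH regeneration solution for 1 h at room temperature. Luminescence in RLU served as the activity measure.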

[17] = biological target: Nuclear receptor subfamily 1 group I member 2 (Rattus norvegicus) (UniProt Q9R1A7); assay: Rat pregnane X receptor (rPXR) activation by small molecules, qHTS assay (AID 1346983); details: rPXR luciferase reporter cells, One-Glo luminescence, 24 h; max activation: active compounds read high; also: nearly all actives have a fitted effect of over 20% in size
Outline: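 Luminescent readout (One-Glo luciferase, 30 min room temperature) followed 24 hr compound treatment at 37 C of rPXR cells plated 2,000 per well and preincubated 5hr; qHTS format with compounds delivered in DMSO.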

[18] = qHTS assay to identify small molecule antagonists of the progesterone receptor (PR) signaling pathway - cell viability counter screen (AID 1346798); also: series mostly up to about 92 µM; nearly all actives have a fitted effect of over 50% in size
Outline: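 PR-UAS-bla HEK293T cells, 3,000/well in 2% charcoal-stripped FBS medium, dosed with compounds plus R5020 agonist and incubated 16 h at 37C. Viability then measured in the same wells by CellTiter-Glo luminescence after 30 min at RT.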

[19] = biological target: Nuclear receptor subfamily 1 group I member 2 (Homo sapiens) (UniProt O75469); assay: Human pregnane X receptor (PXR) activation by small molecules, qHTS assay (AID 1346985); also: nearly all actives have a fitted effect of over 40% in size
Outline: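 DPX-2 cells (HepG2 co-transfected with a PXR response element and a CYP3A4-promoter luciferase construct) were seeded at 2,000 per well, rested 5 hr at 37C, then exposed to DMSO-dissolved compounds for 24 hr. Activation was read as luciferase luminescence.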
% is scaled to controls: 0 for no effect and ±100 for the full control effect.

Sequence of Cytochrome P450 2D6 (Homo sapiens) (P10635 whole entry, looked up): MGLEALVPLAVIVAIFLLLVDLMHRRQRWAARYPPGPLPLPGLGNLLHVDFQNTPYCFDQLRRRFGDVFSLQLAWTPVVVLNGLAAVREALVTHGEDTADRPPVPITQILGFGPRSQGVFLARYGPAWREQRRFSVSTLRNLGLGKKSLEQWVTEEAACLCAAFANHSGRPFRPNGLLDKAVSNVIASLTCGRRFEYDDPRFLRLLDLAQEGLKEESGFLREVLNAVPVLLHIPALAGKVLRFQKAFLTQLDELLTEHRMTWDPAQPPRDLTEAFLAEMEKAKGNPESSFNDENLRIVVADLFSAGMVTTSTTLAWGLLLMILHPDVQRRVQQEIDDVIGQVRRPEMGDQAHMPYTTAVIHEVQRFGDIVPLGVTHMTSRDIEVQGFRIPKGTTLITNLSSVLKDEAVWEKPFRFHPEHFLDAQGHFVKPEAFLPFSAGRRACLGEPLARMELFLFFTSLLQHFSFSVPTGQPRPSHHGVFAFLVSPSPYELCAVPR
Sequence of Nuclear receptor subfamily 1 group I member 2 (Homo sapiens) (O75469 whole entry, looked up): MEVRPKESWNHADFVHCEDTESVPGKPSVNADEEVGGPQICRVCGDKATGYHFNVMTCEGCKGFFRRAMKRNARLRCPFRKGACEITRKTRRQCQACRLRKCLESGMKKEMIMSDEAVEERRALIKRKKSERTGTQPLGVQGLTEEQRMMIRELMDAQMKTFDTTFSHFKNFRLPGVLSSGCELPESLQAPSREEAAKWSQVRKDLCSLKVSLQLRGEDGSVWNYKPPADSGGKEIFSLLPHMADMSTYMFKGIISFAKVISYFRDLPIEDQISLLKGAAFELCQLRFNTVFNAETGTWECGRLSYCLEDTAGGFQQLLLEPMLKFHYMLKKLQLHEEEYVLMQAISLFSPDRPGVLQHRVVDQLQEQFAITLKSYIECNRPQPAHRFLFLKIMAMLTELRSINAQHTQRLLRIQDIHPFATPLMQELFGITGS
Sequence of Progesterone receptor (Homo sapiens) (P06401 whole entry, looked up): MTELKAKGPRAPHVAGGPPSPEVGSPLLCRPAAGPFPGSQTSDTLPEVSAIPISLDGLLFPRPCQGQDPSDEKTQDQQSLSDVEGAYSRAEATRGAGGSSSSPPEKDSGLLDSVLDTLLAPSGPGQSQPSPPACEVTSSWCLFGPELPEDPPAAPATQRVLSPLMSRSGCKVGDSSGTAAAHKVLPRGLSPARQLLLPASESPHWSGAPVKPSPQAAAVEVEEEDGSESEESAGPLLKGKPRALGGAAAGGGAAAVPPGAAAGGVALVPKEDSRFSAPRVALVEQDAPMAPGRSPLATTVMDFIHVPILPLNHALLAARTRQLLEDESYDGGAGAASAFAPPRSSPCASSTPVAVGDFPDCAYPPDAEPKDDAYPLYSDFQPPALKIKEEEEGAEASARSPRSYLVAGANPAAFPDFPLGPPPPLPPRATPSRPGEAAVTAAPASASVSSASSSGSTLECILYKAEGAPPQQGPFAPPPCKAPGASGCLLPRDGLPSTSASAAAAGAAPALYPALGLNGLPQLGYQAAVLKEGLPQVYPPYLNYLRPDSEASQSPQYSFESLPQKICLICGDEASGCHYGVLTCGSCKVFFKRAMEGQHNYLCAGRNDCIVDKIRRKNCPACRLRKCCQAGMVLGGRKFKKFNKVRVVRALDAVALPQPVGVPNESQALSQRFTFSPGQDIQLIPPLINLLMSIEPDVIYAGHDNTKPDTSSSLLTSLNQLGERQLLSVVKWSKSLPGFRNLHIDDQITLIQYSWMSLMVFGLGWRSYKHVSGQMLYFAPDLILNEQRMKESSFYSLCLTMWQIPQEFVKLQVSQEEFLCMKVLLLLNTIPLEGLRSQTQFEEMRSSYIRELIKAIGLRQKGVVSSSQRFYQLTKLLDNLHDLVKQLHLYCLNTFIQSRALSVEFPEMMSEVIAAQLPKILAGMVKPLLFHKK
Sequence of Thyrotropin-releasing hormone receptor (Homo sapiens) (P34981 whole entry, looked up): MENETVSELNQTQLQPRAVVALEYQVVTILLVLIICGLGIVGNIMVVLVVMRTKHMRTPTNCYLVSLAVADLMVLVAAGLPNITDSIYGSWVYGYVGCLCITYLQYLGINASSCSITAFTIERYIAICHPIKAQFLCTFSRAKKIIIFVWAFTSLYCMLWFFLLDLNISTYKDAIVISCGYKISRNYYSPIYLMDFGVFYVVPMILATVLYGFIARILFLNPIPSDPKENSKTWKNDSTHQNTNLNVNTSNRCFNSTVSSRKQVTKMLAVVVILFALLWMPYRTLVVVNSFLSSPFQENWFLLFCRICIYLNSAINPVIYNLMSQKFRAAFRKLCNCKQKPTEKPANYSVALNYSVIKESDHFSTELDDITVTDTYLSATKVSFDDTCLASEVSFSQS
Sequence of Nuclear receptor subfamily 1 group I member 2 (Rattus norvegicus) (Q9R1A7 whole entry, looked up): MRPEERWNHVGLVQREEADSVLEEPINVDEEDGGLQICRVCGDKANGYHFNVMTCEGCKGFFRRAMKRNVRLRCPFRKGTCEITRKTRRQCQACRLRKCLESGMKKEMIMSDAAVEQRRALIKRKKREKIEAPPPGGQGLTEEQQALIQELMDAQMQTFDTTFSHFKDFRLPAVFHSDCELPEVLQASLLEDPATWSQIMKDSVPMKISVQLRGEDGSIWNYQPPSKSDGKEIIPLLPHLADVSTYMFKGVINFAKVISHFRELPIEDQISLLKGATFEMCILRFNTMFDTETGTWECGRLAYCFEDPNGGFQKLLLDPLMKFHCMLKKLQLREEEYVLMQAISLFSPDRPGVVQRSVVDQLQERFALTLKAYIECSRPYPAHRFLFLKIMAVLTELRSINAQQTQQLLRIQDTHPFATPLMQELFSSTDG

CC(C)(C)c1cc(CCC(=O)OCC(COC(=O)CCc2cc(C(C)(C)C)c(O)c(C(C)(C)C)c2)(COC(=O)CCc2cc(C(C)(C)C)c(O)c(C(C)(C)C)c2)COC(=O)CCc2cc(C(C)(C)C)c(O)c(C(C)(C)C)c2)cc(C(C)(C)C)c1O
inactive: Potency [1] | outcome [2] | Potency [3] | Potency [4] | Potency [5] | Potency [6] | outcome [7] | outcome [8] | Potency [9] | Potency [10] | outcome [11] | Potency [12] | Potency [13] | Potency [14] | Potency [15] | Potency [16]

CCN(CC)CCNC(C(=O)OCCC(C)C)c1ccccc1 (stereo not given)
inactive: Potency [1] | outcome [2] | Potency [3] | Potency [5] | Potency [6] | outcome [7] | Potency [9] | outcome [11] | Potency [12] | Potency [14] | max activation [17] -0.588%
active: Potency [16] 1.74 µM

CN1CCC(OC(c2ccccc2)c2ccccc2)CC1
inactive: Potency [1] | outcome [2] | Potency [3] | Potency [5] | Potency [6] | outcome [8] | Potency [9] | outcome [11] | Potency [12] | Potency [13] | Potency [14]

CCOC(=S)SSC(=S)OCC
inactive: Potency [1] | outcome [2] | Potency [3] | Potency [18] | Potency [5] | Potency [6] | outcome [7] | Potency [10] | outcome [11] | Potency [12] | Potency [13] | Potency [14] | Potency [15] | max activation [17] -2.15% | Potency [19]

CCCCCCCCCCCCCCCCCBr
inactive: activity change, negative = cytotoxicity [1] 0.889% [at 19 µM] | activation [2] -0.0997% [at 19 µM] | activity change, negative = cytotoxicity [18] -0.341% [at 18.9 µM] | activity change, negative = cytotoxicity [4] 10.6% [at 19 µM] | viability change, negative = cytotoxic [5] 1.56% [at 15.8 µM] | activity change, negative = cytotoxicity [6] 0.567% [at 15.8 µM] | activation [7] 2.19% [at 15.8 µM] | activity, negative = inhibition [8] -2.78% [at 10.5 µM] | activation [9] -0.232% [at 11.8 µM] | activity change, negative = cytotoxicity [10] 1.63% [at 19 µM] | caspase activation [11] 0.0731% [at 19 µM] | activity change, negative = cytotoxicity [12] 6.07% [at 19 µM] | caspase-3/7 activation [13] -0.258% [at 19 µM] | activity change, negative = cytotoxicity [14] 2.8% [at 19 µM] | activation [15] 1.46% [at 19 µM] | activity change, negative = inhibition [16] -1.15% [at 23.6 µM]
